# High-throughput results: PubChem BioAssay, The Scripps Research Institute Molecular Screening Center
# TTR transcr act – TTR transcription activators in neuroblastoma reporter cells, primary screen, cell-based, luminescence, SH-SY5Y, TTR promoter Gaussia luciferase. 100% = recombinant luciferase protein wells. activation, % at 16.7 µM. 1.3% of 92,000 active. AID 1117267, 2014;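 active = activation above the mean of all tested compounds plus 3 SD, cut at about 9.5% in these data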;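 also: cells exposed to compounds for one day before reading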
# TTR inh HuH7 – TTR promoter reporter inhibitors in hepatoma cells, counter-screen for TTR transcription activator project, cell-based, luminescence, HuH7 hepatoma | HuH7 TTR promoter-Gaussia luciferase reporter | inhibition, % at 16.7 µM | AID 1117279, 2014 | shares compounds with TTR transcr act | 4% of 1,100 active;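 active = average inhibition above the solvent-only control wells' mean plus 3 SD, cut at about 15% in these data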;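 also: inhibitors lower well luminescence so higher value means more inhibition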
# TTR act confirm – TTR transcription activators, retest, confirmation, cell-based, luminescence, SH-SY5Y, triplicate; shares compounds with TTR transcr act; SHSY5Y TTR promoter Gaussia luciferase; 100% = purified Lucia enzyme wells, no cells; activation, % at 16.7 µM; 1,100 tested, under 10 active;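 active = mean activation above a set limit taken from the earlier primary screen, cut at about 11% in these data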
# Hits are given with their value; . = inactive. Only a selection was taken, and hits are over-represented in it overall.
SMILES,TTR transcr act,others
Cc1ccc(S(=O)(=O)N2C[C@H]3[C@H]4C(=O)N(Cc5ccccc5)C(=O)[C@H]4CC(=O)[C@H]3[C@@H]2c2ccccc2Cl)cc1,.,
O=C(CSc1nnc(-c2cccc(F)c2)o1)NC1CCCC1,.,
Cc1ccccc1CNC(=O)c1ccccc1N(C)S(=O)(=O)c1ccccc1,.,
Cc1coc2c(C)c3oc(=O)c4c(c3cc12)CCCC4,12,TTR inh HuH7=.;TTR act confirm=.
Cc1noc(C)c1COc1cccc(C(=O)OCCOc2ccc(F)cc2)c1,11.5,TTR inh HuH7=.;TTR act confirm=.
COC(=O)C[C@@H]1CC[C@H]2[C@@H](COc3ccc(NC(=O)Nc4cccc(F)c4)cc3C(=O)N2C)O1,.,
N#C/C(=C\c1cccc(Br)c1)C(=O)N1CCCCC1,.,
COc1ccc(CCC2(C)NC(=O)N(C(C)C(=O)Nc3ccccc3F)C2=O)cc1 (stereo not given),.,
COC(=O)c1cn(-c2ccccc2)nc1-c1ccncc1,.,
CC(C)CC(NC(=O)C(Cc1ccc(OCc2ccccc2)cc1)NC(=O)OC(C)(C)C)C(N)=O (stereo not given),.,
O=C(Nc1ccccc1Cl)c1ccc(S(=O)(=O)N2CCOCC2)cc1,.,
O=C(c1ccc(Br)cc1)N1CCC2(CC1)NCCc1[nH]cnc12,.,
N/C(Cc1nc(-c2ccc(Br)cc2)cs1)=N\O,.,
CCOC(=O)[C@]12CCCC=C1N(Cc1ccc(OC)cc1)C(=O)[C@@H]2CC(=O)NCCCCc1ccccc1,.,
Cc1cccc(N2CCN(S(=O)(=O)c3ccc4c(c3)CC(=O)N4C)CC2)c1C,14,TTR inh HuH7=.;TTR act confirm=.
Cc1cc(=O)oc2cc(OCCSCCN3CCCCC3)ccc12,20.8,TTR inh HuH7=.;TTR act confirm=.
CN(C(=O)COC(=O)c1nc(Cl)ccc1Cl)c1ccccc1,.,
CCOc1ccc(/C=C2/C(=N)N3OC(C)=CC3=NC2=O)cc1OC,9.9,TTR inh HuH7=.;TTR act confirm=.
O=C(NC1CC1)C(Cl)c1ccccc1 (stereo not given),.,
Fc1cccc(Cn2ccc3ccc(-c4ccc5ccn(Cc6cccc(F)c6)c5c4)cc32)c1,.,
N[C@H]1CC[C@@H]2SC[C@@H](C(=O)O)N2C1=O,.,
CC(NC(=O)C1CCC1)c1ccc2c(c1)OCO2 (stereo not given),.,
O=C(CC1SC(=O)NC1=O)Nc1ccc(Cl)cc1 (stereo not given),12,TTR inh HuH7=.;TTR act confirm=.
COCCCNC(=O)c1cccs1,16,TTR inh HuH7=.;TTR act confirm=.
CCC(c1nnc(SCC(=O)Nc2ccc(C(N)=O)cc2)n1Cc1ccccc1)N(C)C (stereo not given),.,
SMILES,TTR transcr act,others
Cc1cc(C)nc(NC(=S)N2CCN(c3ccc(Cl)c(Cl)c3)CC2)c1,.,
COc1ccc(S(=O)(=O)N(C)C[C@@H]2Oc3ccc(NS(C)(=O)=O)cc3C(=O)N([C@@H](C)CO)C[C@H]2C)cc1,.,
CCSc1ccc([C@@H]2[C@H]3C(=O)N(C)C(=O)[C@H]3[C@]3(C(=O)OC)CCCCN23)cc1,.,
O=C(CSc1nnc(-c2ccccc2)o1)NCC1CCCCC1,12,TTR inh HuH7=.;TTR act confirm=.
O=C(Nc1nc2ncccn2c1-c1ccc(C(F)(F)F)cc1)c1ccc(F)cc1,.,
Cc1ccc(OCCn2c(CCNC(=O)c3ccc(F)cc3F)nc3ccccc32)cc1,.,
O=C(NNC(=S)NC1CC2C=CC1C2)c1ccncc1 (stereo not given),.,
Cc1ccc(C(=O)NCc2ccccc2)cc1Br,.,
COC(=O)[C@]12C[C@H](CC(=O)NCCc3ccccc3OC)C(=O)N(Cc3ccccc3)C1=C[C@H](COCc1ccccc1)O[C@@H]2C,.,
CCOC(=O)[C@@H]1CSCCS(=O)(=O)N1C(=O)[C@H](CCSC)NC(=O)OC(C)(C)C,.,
COC(=O)[C@@]12C[C@@H](CC(=O)NCc3ccc(C)o3)C(=O)N(Cc3ccco3)C1=CCC(C)(C)C2,.,
COC(=O)C(CSCc1ccccc1)NC(=O)CCNC(=O)OCc1ccccc1 (stereo not given),14,TTR inh HuH7=.;TTR act confirm=.
Cc1ccsc1C(=O)OCC(=O)N(Cc1ccccc1)C(C)C,.,
Cc1csc(NC(=O)CSc2nnc(Cc3cccn3C)n2-c2ccc(F)cc2)n1,.,
Oc1ccccc1Cc1c(O)ccc2ccccc12,.,
O=C(Nc1cccc(Cl)c1)Nc1ccc2c(c1)C(=O)OC2,.,
S=c1nc(-c2ccccc2)n(CCN2CCOCC2)c2c1CCCC2,.,
CCOC(=O)C1(CC2CCCCO2)CCN(Cc2nc(C(C)C)cs2)CC1 (stereo not given),.,
CC(Sc1nnc(Cc2ccccc2)n1C)C(=O)NC1CC1 (stereo not given),.,
CCC(C)(C)n1nnnc1C(c1ccc(C)cc1)N1CCCC1 (stereo not given),18.1,TTR inh HuH7=.;TTR act confirm=.
CCOC(=O)N/N=C/c1ccccc1OCc1ccc(Cl)cc1,.,
Cc1cccc(-c2nc(CSc3nc4c(c(=O)[nH]3)CCC4)c(C)o2)c1,.,
O=C(N1CCc2ccccc2C1)n1cc(C(O)(c2ccccc2)c2ccccc2)nn1,.,
CCOc1cc(N2CCOCC2)c(OCC)cc1NC(=O)CN1C(=O)NC(CC)(c2ccc(F)cc2)C1=O (stereo not given),.,
COc1cc(CN2CCCC(CO)(Cc3ccccc3)C2)ccc1O (stereo not given),.,
SMILES,TTR transcr act,others
O=C(NCCNc1nccc(C(F)(F)F)n1)c1cccc(C(F)(F)F)c1,.,
CS(=O)(=O)c1ccc(C(=O)N(CCc2ccccc2)Cc2ccccc2)cc1,9.7,TTR inh HuH7=.;TTR act confirm=.
O=C(CCc1nc2ccccc2c(=O)[nH]1)N1CCN(S(=O)(=O)c2cccc(F)c2)CC1,.,
Cn1ccsc1=NC(=O)c1ccccc1F,.,
COc1ccc(C(C)=O)cc1COC(=O)c1ccc(C)c(S(=O)(=O)N2CCOCC2)c1,.,
C=CCN1C(=O)[C@@H](CC(=O)N2CCN(C(=O)C3CC3)CC2)[C@]2(C(=O)OC)CCCCC=C12,.,
O=S1(=O)c2ccc(N3CCCC3)cc2Oc2ccccc2CN1Cc1cn(Cc2cccc(F)c2)nn1,.,
COCCn1c(SCC(=O)Nc2ccc(S(N)(=O)=O)cc2)nc2ccccc21,9.8,TTR inh HuH7=.;TTR act confirm=.
COCCn1c(SCC(=O)Nc2cccc(S(N)(=O)=O)c2)nc2ccccc21,.,
CSc1ncccc1C(=O)NNC(=O)c1csc(N2CCOCC2)n1,.,
CC1=C(C(=O)N2CCCCCC2)CC(CC(=O)NCCN2CCOCC2)C(=O)N1Cc1ccccc1 (stereo not given),.,
COc1ccccc1-c1noc2c1C(=O)N(Cc1cn(Cc3ccccc3)nn1)CC2,.,
COc1ccc2c(c1)N=C(c1[nH]c3ccccc3c1CCN1C(=O)c3ccccc3C1=O)[C@]2(O)CCN1C(=O)c2ccccc2C1=O,.,
COC(=O)[C@@]12CCCCC=C1N(CCc1ccc(Cl)cc1)C(=O)[C@H]2CC(=O)NCc1ccc(C)o1,.,
C=CCOc1c(Cl)cc(C(=S)N2CCCC2)cc1OCC,.,
CC(C)Cn1c(N)c(C(=O)COC(=O)CCc2nc3ccccc3s2)c(=O)n(C)c1=O,.,
Cc1noc(C)c1COC(=O)c1cc(=O)[nH]c2ccccc12,30.6,TTR inh HuH7=.;TTR act confirm=.
Cc1ccc(S(=O)(=O)N(C)C)cc1NC(=O)CSc1ccc2c(c1)OCCO2,.,
CCOc1ccccc1/C=C/c1cc(C(=O)O)c2ccccc2n1,35,TTR inh HuH7=.;TTR act confirm=.
